# SIRT5 block: SIRT5 desuccinylase inhibitors, primary screen, biochemical, fluorescence imaging, single point, set 5; Purified SirT5, succinyl-peptide AMC, trypsin-coupled fluorescence; NAD-dependent protein deacylase sirtuin-5, mitochondrial (Homo sapiens), Q9NXA8; AID 652115, 2013; inhibition, % at 15 µM; 330,000 compounds, 1.1% hits; in the data active = inhibition above about 15%
# GSIS activator: GLuc luminescence reporter in INS-1E cells, primary screen for activators of glucose-dependent secretion of insulin | activation, % at 16.6 µM | AID 743287, 2014 | INS-1E GLuc reporter insulin secretion, 2-3 h | 370,000 compounds, 0.61% hits;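 active = lowest replicate activation of at least 40%, so every replicate reaches that level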;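 note: 0% = median of neutral control wells and 100% = median of IBMX positive control wells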
# ERAP1 HTS inh: human ERAP1 aminopeptidase inhibitors, primary screen, biochemical, single point, plate reader. Endoplasmic reticulum aminopeptidase 1 (Homo sapiens), Q9NZ08. inhibition, % at 10.7 µM. 340,000 compounds, 0.15% hits. recombinant ERAP1, Leu-AMC fluorescence, 60 min;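 active = mean replicate inhibition of at least 30%, or all replicates individually reaching that 30% level; inactive = mean below 30% and not every replicate reaching it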;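 note: 0% = neutral control wells and 100% = L-leucinethiol positive control wells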
# CASP6 VEID inh: human caspase-6 inhibitors, primary screen, biochemical, VEID-R110 fluorescence, single point, set 2; inhibition, % at 12.5 µM; purified caspase-6, Z-VEID-R110 cleavage fluorescence; AID 686996, 2013; 350,000 compounds, 0.53% hits; P55212;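 active = mean inhibition across replicates at least about 35%, with every replicate also reaching that limit, limit read from the data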;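 note: 0% = median of neutral control wells and 100% = no fluorescence left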
# FGF22 binding: binders of human FGF22 protein, primary screen, FGF22 synaptogenesis inhibitor project, biophysical, thermal shift, single point; Fibroblast growth factor 22 (Homo sapiens), Q9HCT0; recombinant FGF22 thermal shift, SYPRO orange fluorescence; percent of sucrose octasulfate shift, DMSO zero; activity (Tm shift, normalised), % at 9.99 µM; 340,000 compounds, 1.5% hits; AID 651658, 2012;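 active = mean Tm shift, scaled 0 neutral to 100 positive control, at about 1.3% or above, every replicate too, limit read from the data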
# Active calls of the source: *; / = no result shown; + = active, no number; ! = a repeat was not active. A selection: hits, their analogues and other compounds. The true share with any hit is near 3.3%.
SMILES,SIRT5 block,GSIS activator,ERAP1 HTS inh,CASP6 VEID inh,FGF22 binding
Cc1cc(C)nc(Nc2n[nH]c(COc3ccc4ccccc4c3)n2)n1,/,62*,/,/,/
O=C(C[C@@H]1C[C@H]2c3cc(NC(=O)C4CCC4)ccc3O[C@H]2[C@H](CO)O1)NCc1ccc(-c2ccccc2)cc1,25*,-1,0,-4,0
C[C@@H]1CCCCO[C@@H](CN(C)C(=O)Nc2ccc(F)cc2)[C@@H](C)CN([C@H](C)CO)C(=O)c2cc(N(C)C)ccc2O1,0,12,1,1,-1
O=C(NN1C(=O)/C(=C/c2ccc(O)c(O)c2)SC1=S)c1ccccc1,10,-54,6,45*,/
C[C@@H]1CN([C@@H](C)CO)C(=O)c2cc(-c3cccc(F)c3)cnc2O[C@@H]1CN(C)C(=O)Nc1cc(F)ccc1F,0,-17,-1,-1,0
CC(C)N(C(=O)[C@H]1C[C@H](CC(=O)NCc2cccc(C(F)(F)F)c2)C(=O)N2CCc3c([nH]c4cc(CCC(=O)N(C)C)ccc34)[C@]12C)C(C)C,24*,/,0,11,-1
O=C(C[C@H]1C[C@H](C(=O)N2CCOCC2)[C@@]2(CCC3CCCC3)c3[nH]c4cc(-c5ccco5)ccc4c3CCN2C1=O)NCCc1ccccn1,-2,-9,/,-20,0
CN(C)S(=O)(=O)c1cccc(NC(=O)COC(=O)c2cn(-c3ccccc3)nc2-c2ccccc2)c1,1,-2,-1,1,0
CCN1CCN(C(=O)/C=C/c2ccc(OC)cc2)CC1,0,-2,-3,-4,0
CCN(c1ccccc1)S(=O)(=O)c1ccc(OC)c(NC(=O)Cc2ccc(F)cc2)c1,61*,-16,0,-2,0
CC(C)(C)OC(=O)[C@H](Cc1ccccc1)NC(=O)c1nc[nH]c1C(=O)NC1CCNCC1,/,4,/,13,0
CCCNC(=O)Nc1ccc2c(c1)C(=O)N(C)C[C@H](OC)[C@H](C)CN(C(=O)C1CCOCC1)[C@@H](C)CO2,-2,16,1,-2,0
N#Cc1c(-c2ccccc2)nc(SCC(=O)NC2CCCCC2)[nH]c1=O,0,-26,6,-1,/
CC1=C/C(=N\OS(=O)(=O)c2ccccc2)C(C)=CC1=O,-4,250,3,1,/
Cc1cc2nc(-c3ccc(Cl)cc3)c(Cc3ccsc3)n2c(C)c1Br,-3,100*,2,2,0
O=C(Nc1ccc(C(F)(F)F)cc1)N1[C@@H]2CNC[C@H]1C2c1ccc(/C=C/c2ccccc2)cc1 (some centres not stated),5,+!,-5,-7,0
CN=c1sc(C(=O)Nc2ccccc2)c(C)n1C,1,9,8,-5,0
Cc1ccsc1/C=N/NC(=S)NCCc1ccccc1,16*,-7,-2,-3,0
NC(=S)NCc1cccnc1,-3,5,-2,-1,43*
O=C(Nc1nc(-c2ccco2)c(-c2ccco2)s1)c1ccc(F)cc1F,0,8,2,4,0
C[C@@H]1CN([C@@H](C)CO)S(=O)(=O)c2ccc(C#CC3CCCC3)cc2O[C@H]1CN(C)C(=O)Cc1ccccc1,2,-42,2,2,0
COc1cc(/C=C/C(=O)OCC(=O)N2CC(=O)Nc3ccccc32)ccc1O,15*,-5,/,1,0
O=CN/C=C/c1cc(O)ccc1O,/,/,5,70*,-1
C[C@H]1CN([C@@H](C)CO)S(=O)(=O)c2ccc(C#Cc3ccccc3F)cc2O[C@H]1CN(C)C(=O)c1ccc2c(c1)OCO2,17*,-32,5,-1,0
CCOc1ccc(C(=O)OCC(=O)NC2CCCC2)cc1OCC,-2,41*,0,3,0
SMILES,SIRT5 block,GSIS activator,ERAP1 HTS inh,CASP6 VEID inh,FGF22 binding
C/C(CC(=O)Nc1ccc2c(c1)OCCO2)=N\NC(=O)c1cccc(O)c1,-1,5,2,-2,0
Cn1c2ccccc2c(=O)c2cc(NCCCN3CCOCC3)ccc21,-35,22,52*,-5,0
CCC(C)(C)c1ccc(OCCCC[n+]2cccc(C)c2)c(C(C)(C)CC)c1,-1,185*,13,-108,0
CC(=O)Nc1ccc(-c2ccnc3c2CC(C)(C(=O)Nc2cccc(OC(F)(F)F)c2)O3)cc1 (configuration not stated),/,69*,-4,3,0
CCN1CCN(c2nc3sc4c(c3c(=O)n2-c2ccc(OC)cc2)CCCCC4)CC1,/,-9,/,/,/
Clc1ccc(CNC2CCN(Cc3ccccc3)CC2)cc1,-1,14,-5,-6,0
COc1ccc(S(=O)(=O)Nc2ccc3c(c2)C(=O)N([C@H](C)CO)C[C@@H](C)[C@H](CN(C)C(=O)Nc2ccc(C(F)(F)F)cc2)OCCCC[C@@H](C)O3)cc1,2,-39,-3,1,1.2*
O=C(C1=NN(c2ccccc2)C(=O)CC1)N1CCc2ccccc2C1,0,113*,1,2,0
CN(CC(=O)N1CCN(C2CCCCC2)CC1)S(=O)(=O)c1cccc2nsnc12,22*,-5,-3,-1,/
COc1ccc(NC(=O)N(C)C[C@H]2Oc3ccc(NC(=O)Nc4ccc5c(c4)OCO5)cc3CC(=O)N([C@@H](C)CO)C[C@@H]2C)cc1,/,-6,/,/,0
CSc1ncccc1C(=O)N1CCCC(C(=O)c2ccc3ccccc3c2)C1 (configuration not stated),-1,/,-1,1,43*
C[C@H](CO)N1C[C@H](C)[C@H](CN(C)S(=O)(=O)c2ccc(Cl)cc2)Oc2c(NC(=O)c3ccc(-c4nccs4)cc3)cccc2C1=O,6,-4,-2,-2,0
COc1ccc(C(=O)NNC(=S)NC(=O)c2ccc(F)cc2)cc1Br,-3,1,4,-3,0
CCOc1ccc(NC(=O)CN2CC(c3ccccc3)CC2=O)cc1 (configuration not stated),/,-2,/,0,0
CCOc1cc(C(=O)NC(CC(=O)O)c2ccc(OC3CCCC3)cc2)cc(OCC)c1OCC (configuration not stated),24*,/,3,-1,0
CC(C)(C)OC(=O)[C@H](Cc1ccccc1)NC(=O)c1nc[nH]c1C(=O)NCc1ccccc1,1,/,5,8,0
O=C(CN1C(=O)NC2(CCCCC2)C1=O)Nc1cccc(S(=O)(=O)N2CCOCC2)c1,-1,-10,13,1,0
CC(=O)[C@@]12O[C@]3(COC[C@H](c4ccccc4)N3C1=O)[C@@H]1C(=O)N(c3ccccc3)C(=O)[C@@H]12,-2,/,-2,6,0
Cc1ccc(S(=O)(=O)N2[C@@H](c3ccc(C(C)(C)C)cc3)C(C(=O)O)=CC[C@H]2c2ccc(C(C)C)cc2)cc1,28*,-35,/,33,0
COc1ccc(OC)c(NC(=O)CSc2sc3c(O)cc(=O)[nH]c3c2C#N)c1,13,-6,4,43*,/
C[C@@H]1CN([C@@H](C)CO)C(=O)c2cccc(NC(=O)Nc3ccc(C(F)(F)F)cc3)c2O[C@H]1CN(C)Cc1ccc(Cl)c(Cl)c1,0,44*,-1,10,0
C[C@@H]1CN([C@@H](C)CO)C(=O)Cc2cc(NS(=O)(=O)c3cccs3)ccc2O[C@H]1CN(C)C(=O)Nc1ccc2c(c1)OCO2,8,4,0,5,0
